This is part of a sample that, as a whole, favours compounds with a hit. Of some 83,000 tested, about 20% had one in any assay.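 Single-concentration screen, 48 h exposure, 96-well plates. Endpoint: percent growth. Below 10 = active.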 A number with no mark means an inactive call. The source made the active and inactive calls.
Key:
Assay in all cases: NCI-60 one-dose screen, 48 h (100 = growth as untreated, 0 = no growth, -100 = all killed)
Details in all cases: 10 µM unless noted
NCI-H23 lung = system: NCI-H23 lung
NCI-H226 lung = system: NCI-H226 lung
NCI-H322M lung = system: NCI-H322M lung
HOP-62 NSCLC = system: HOP-62 NSCLC
NCI-H460 lung = system: NCI-H460 lung
HOP-92 NSCLC = system: HOP-92 NSCLC
A549/ATCC NSCLC = system: A549/ATCC NSCLC
786-0 renal = system: 786-0 renal
COLO 205 colon = system: COLO 205 colon
NCI-H522 lung = system: NCI-H522 lung

Structure (SMILES) | growth (NCI-H23 lung) | growth (NCI-H226 lung) | growth (NCI-H322M lung) | growth (HOP-62 NSCLC) | growth (NCI-H460 lung) | growth (HOP-92 NSCLC) | growth (A549/ATCC NSCLC) | growth (786-0 renal) | growth (COLO 205 colon) | growth (NCI-H522 lung)
[2H]C([2H])([2H])Oc1ccc(/C=C/C(=O)/C=C(/C=C/c2ccc(OC([2H])([2H])[2H])c(OC([2H])([2H])[2H])c2OC([2H])([2H])[2H])OB(F)F)c(OC([2H])([2H])[2H])c1OC([2H])([2H])[2H] | 59.5% | 88.5% | 97.7% | 85.7% | 91.7% | 74.1% | 84.2% | 70.9% | 43.6% | –
COc1ccc(NC(=O)c2ccc(Cl)cc2Cl)cc1 | 85.3% | 105% | 103% | 107% | 97.8% | 104% | 96.5% | 93% | 101% | 97.1%
CS(=O)(=O)Nc1cc(-c2ccc3ncnc(Nc4cccc(Cl)c4)c3c2)cnc1Cl | 6.5% (active) | 11.8% | 1.07% (active) | 3.9% (active) | 7.81% (active) | -22.5% (active) | -13.4% (active) | 5.7% (active) | -49.4% (active) | –
COc1cc(C)cc(-c2c(-c3cc(N4CC(O)C4)nc(-c4cccnc4)n3)cnn2C)c1 | 77.9% | 91.5% | 101% | 111% | 90.8% | 74.7% | 84.9% | 81.6% | 104% | –
CCOC(=O)CSc1nc2sc3c(c2c(=O)n1-c1ccccc1)CCCCC3 | 96.2% | 93% | 108% | 97.6% | 110% | 104% | 104% | 109% | 119% | 80.4%
O=C(/C=C/c1cccc([N+](=O)[O-])c1)c1ccc(Nc2nc(Nc3ccc(F)cc3)nc(Nc3ccc(Cl)cc3)n2)cc1 | 81.4% | 87.2% | 87.6% | 151% | 91.9% | 50.9% | 83% | 99.4% | 91.2% | –
CC1(C)CC[C@]2(CO)CC[C@]3(C)C(=CC[C@@H]4[C@@]5(C)CCNCC(C)(C)[C@@H]5CC[C@]43C)[C@@H]2C1 | 88.4% | 106% | 68.9% | 99.3% | 49.5% | 64.2% | 85.6% | 84.6% | -44.1% (active) | –
C=C1CC[C@@H]2[C@](C)(COC(C)=O)[C@H](OC(C)=O)CC[C@@]2(C)[C@@H]1CC(Nc1ccc(S(=O)(=O)Nc2nccc(C)n2)cc1)C1=CCOC1=O (some centres undefined) | 48.4% | -12.1% (active) | 64.8% | 156% | 46.9% | 71.6% | 63.4% | 32.5% | 9.64% (active) | –
O=C(Nc1cccc2c1C(=O)c1cccc(NC(=O)c3ccc(C(=O)Nc4cccc5c4C(=O)c4cccc(NC(=O)c6ccccc6)c4C5=O)cc3)c1C2=O)c1ccccc1 | 98% | 74.1% | 98.8% | 103% | 111% | 58.4% | 99.6% | 109% | 111% | 84.7%
CCN=c1sc2c(n1NC(=O)c1cc3ccc1CCc1ccc(cc1)CC3)C(=O)c1ccccc1C2=O | -32.1% (active) | 73% | 80.5% | -58.6% (active) | 9.62% (active) | -9.79% (active) | -38.8% (active) | -90.4% (active) | 42.6% | -34.8% (active)
C#CC(F)(F)[C@]1(O)CCC2C3CCC4=CC(=O)CCC4=C3[C@@H](c3ccc(N(C)C)cc3)C[C@@]21C (some centres undefined) | 96.5% | 98.5% | 92.8% | 90.6% | 93.4% | 67.8% | 64.8% | 69% | 101% | –
C#C[C@]1(O)CC[C@H]2[C@@H]3CC=C4c5sc(-c6cccc(C)c6)nc5CC[C@]4(C)[C@H]3CC[C@@]21C | 73% | 91.1% | 66.1% | 83.4% | 76.6% | 49.6% | 75.4% | 32.8% | 107% | 70%
O=c1c(/C=C/c2c(O)ccc3ccccc23)nnc2sc(-c3cccc([N+](=O)[O-])c3)nn12 | 61.6% | 64.2% | 41.1% | 31% | 26.5% | 65.7% | 45.7% | 57% | 84.4% | –
C#Cc1cccc(Nc2ncnc3ccc(-c4cnc(Cl)c(NS(C)(=O)=O)c4)cc23)c1 | -5.52% (active) | 2.26% (active) | -42.3% (active) | 3.57% (active) | 6.42% (active) | -17.1% (active) | -28.5% (active) | -14.6% (active) | -69.2% (active) | –
C#Cc1ccc(NC(=O)Cc2ccc(/C=C/C(=O)c3nccn3C)cc2)cc1 | 40.4% | 90.6% | 57.6% | 48.3% | 22.6% | 96.5% | 74.6% | 30% | 66% | –
O=C(CN1C(=O)c2ccccc2S1(=O)=O)Nc1nc(-c2cc3ccccc3oc2=O)cs1 | 110% | 94.4% | 97.3% | 105% | 105% | 96.4% | 104% | 91.8% | 117% | –
CCN1CCN(c2nc(NNC(=O)c3ccc(OC)cc3)nc(N3CCN(C(c4ccccc4)c4ccccc4)CC3)n2)CC1 | 53.3% | 71.9% | 84.1% | 83.6% | -6.88% (active) | 58.7% | 64.4% | 22.9% | -8.98% (active) | –
O=S(=O)(Nc1ccc(Br)cc1)c1ccc(-c2cnc(C3CC3)o2)cc1 | 40.8% | 67.3% | 61.9% | 27.1% | 12.8% | 43% | 40.1% | 37.8% | 23.9% | –
CCOC(=O)c1c(C)n2c(=O)cc(C)c3c(OC(C)=O)c(OC(C)=O)cc1c32 | 75% | 102% | 79.9% | 81.4% | 40.8% | 71.8% | 79.8% | 81.3% | 74.1% | –
CCOc1ccccc1NC(=O)CCC(=O)OC | 109% | 101% | 96.5% | 94.8% | 108% | 110% | 108% | 91.1% | 103% | –
Cn1ncc(CC(=O)O)c1-n1nnc2cc(Cl)ccc2c1=O | 102% | 95.2% | 80.3% | 105% | 108% | 105% | 97.3% | 96.6% | 118% | 97.3%
COc1cccc2cc(N(C)c3nc(C)nc4c3CCC4)ccc12 | 22.4% | 25.8% | 59.1% | 14.7% | 6.85% (active) | 0.483% (active) | 14.8% | 3.77% (active) | -66.4% (active) | –
CN1CCN(Cc2ccc(NC(=O)c3cncc(C#Cc4c(N)ncc5ccccc45)c3)cc2C(F)(F)F)CC1 | -59.1% (active) | -11.8% (active) | -37% (active) | -83.7% (active) | -71.5% (active) | -59.2% (active) | -87.7% (active) | -80.8% (active) | -90.4% (active) | –
Cc1csc(Nc2nc(-c3cccc(Cl)c3)nc(C(Cl)(Cl)Cl)n2)n1 | 79% | 95.6% | -23.1% (active) | 20.3% | 9.9% (active) | 32.7% | 1.73% (active) | 59.5% | -38.6% (active) | –
CC(C)(C)[C@H](OCc1cn([C@H]2C[C@@H](O)[C@@H](CO)O2)c(=O)[nH]c1=O)c1ccc(C#Cc2ccccc2)cc1[N+](=O)[O-] | 90.2% | 99.3% | 47.6% | 86% | 10.1% | 58.1% | 46.5% | 27.8% | 79.1% | –
CCN1CCN(CCOc2ccc(CNc3ccc4nc(CCC5CCCCC5)[nH]c4c3)cc2)CC1 | 75.6% | 38.9% | 66.1% | 50.4% | 42.8% | 22.4% | 48.3% | -11.7% (active) | -74.3% (active) | –
Cc1c(C)c2c(c(C)c1OC(=O)CCC(=O)[O-])CCC(C)(CCCCCCCCCCC[P+](c1ccccc1)(c1ccccc1)c1ccccc1)O2 (centres undefined) | -16.5% (active) | -6.94% (active) | 0.982% (active) | -67.7% (active) | -69% (active) | -82.7% (active) | -2.64% (active) | -49.7% (active) | -52.9% (active) | –
